# From PubChem BioAssay (Tox21)
# Where “and” joins values, the source holds several entries; their conditions need not be identical. Equal values may be shown once. Values without a mark were called inactive. Records with an inconclusive call do not appear. Where a call stands in place of a potency, no number is given. Calls of active or inactive are those of the source. Unless noted, the call rests on the fitted dose curve; in most records, active means well fitted curve in the direction sought with a large enough effect in the repeat runs; inconclusive means weak or mixed curves; inactive means flat fitted curve, though single readings scatter.
# Legend:
# [1] = qHTS assay to test for compound auto fluorescence at 535 nm (green) in HEK293 cells (AID 720680); further: potency means the concentration at half of the fitted maximal effect
# [2] = qHTS assay to test for compound auto fluorescence at 460 nm (blue) in HEK293 cell free culture (AID 720681); further: potency means the concentration at half of the fitted maximal effect
# Summary of the method: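 Compounds were added to cell-free DMEM with 10% FBS and fluorescence read directly. The blue channel used 405 nm excitation and 460 nm emission, with triamterene as the reference fluorophore.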
# [3] = qHTS assay to test for compound auto fluorescence at 535 nm (green) in HEK293 cell free culture (AID 720682); further: potency means the concentration at half of the fitted maximal effect
# Summary of the method: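 Fluorescein serves as the green reference fluorophore; each compound's intrinsic emission at 535 nm (excitation 485 nm) is reported as an equivalent amount of that dye, measured in serum-containing DMEM without cells.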
# [4] = qHTS assay to test for compound auto fluorescence at 590 nm (red) in HEK293 cell free culture (AID 720683)
# Summary of the method: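 Cell-free wells of DMEM with 10% FBS received compound, and intrinsic fluorescence was read at excitation/emission 540/590 nm. Values expressed as equivalence to Rose Bengal sodium.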
# [5] = qHTS assay to test for compound auto fluorescence at 460 nm (blue) in HepG2 cell free culture (AID 720685); further: potency means the concentration at half of the fitted maximal effect
# Summary of the method: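 Cell-free plates of MEM plus 10% FBS received 23 nL compound or DMSO vehicle; blue-channel (405/460 nm) intensity scored against triamterene as reference fluorophore.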
# [6] = qHTS assay to test for compound auto fluorescence at 535 nm (green) in HepG2 cell free culture (AID 720686); further: potency means the concentration at half of the fitted maximal effect
# [7] = qHTS assay to test for compound auto fluorescence at 460 nm (blue) in HepG2 cells (AID 720687); further: potency means the concentration at half of the fitted maximal effect
# Summary of the method: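 HepG2 cells in MEM with 10% FBS, attached overnight at 37 C, were exposed to compound or DMSO for 1 hr at 37 C, 5% CO2. Blue fluorescence was read at 405/460 nm, with triamterene as reference fluorophore.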
# [8] = target: Glucocorticoid receptor (Homo sapiens) (UniProt P04150); assay: qHTS assay to identify small molecule agonists of the glucocorticoid receptor (GR) signaling pathway (AID 720691; active means well fitted activation curve with a large enough effect in the signal ratio in the repeat runs, not every such curve was filed as active; the % refers to the signal ratio; further: potency means the concentration at half of the fitted maximal effect); conditions: GR-bla HeLa, beta-lactamase reporter ratio, 18 h; activation: at 62.4 µM (top of the series)
# Glucocorticoid receptor (Homo sapiens), sequence (P04150 whole entry, looked up): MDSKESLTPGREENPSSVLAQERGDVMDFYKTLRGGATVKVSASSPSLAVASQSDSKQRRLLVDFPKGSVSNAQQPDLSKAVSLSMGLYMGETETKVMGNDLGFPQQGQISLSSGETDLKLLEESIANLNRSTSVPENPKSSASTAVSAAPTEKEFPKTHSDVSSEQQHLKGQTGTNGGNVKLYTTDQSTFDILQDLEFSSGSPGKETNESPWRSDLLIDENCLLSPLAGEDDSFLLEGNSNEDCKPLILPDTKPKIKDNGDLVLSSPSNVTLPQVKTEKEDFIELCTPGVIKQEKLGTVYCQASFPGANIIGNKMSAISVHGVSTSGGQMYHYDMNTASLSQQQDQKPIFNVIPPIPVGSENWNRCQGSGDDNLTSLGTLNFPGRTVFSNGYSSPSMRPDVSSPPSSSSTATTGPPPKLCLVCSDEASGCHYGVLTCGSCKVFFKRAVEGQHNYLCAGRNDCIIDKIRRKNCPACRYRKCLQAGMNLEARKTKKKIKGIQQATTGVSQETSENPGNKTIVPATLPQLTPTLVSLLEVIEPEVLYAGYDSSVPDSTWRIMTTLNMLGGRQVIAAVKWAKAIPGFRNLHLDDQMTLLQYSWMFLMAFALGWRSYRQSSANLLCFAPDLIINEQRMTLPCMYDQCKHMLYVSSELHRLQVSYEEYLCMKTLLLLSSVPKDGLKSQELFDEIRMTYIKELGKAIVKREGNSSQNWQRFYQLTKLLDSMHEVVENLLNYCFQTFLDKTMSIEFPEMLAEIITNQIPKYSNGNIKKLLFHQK
# Summary of the method: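 Steps: seed GR-bla HeLa cells, incubate 4 h at 37 C/5% CO2; pin-transfer DMSO-dissolved compounds; incubate 18 h at 37 C; add LiveBLAzer B/G FRET substrate; after 2 h at room temperature, measure fluorescence.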
# [9] = target: Glucocorticoid receptor (Homo sapiens) (UniProt P04150); assay: qHTS assay to identify small molecule antagonists of the glucocorticoid receptor (GR) signaling pathway (AID 720692; active means well fitted inhibition curve with a large enough effect in the signal ratio in the repeat runs, not every such curve was filed as active; the % refers to the signal ratio; further: potency means the concentration at half of the fitted maximal effect)
# Summary of the method: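 Antagonism was scored as loss of dexamethasone-driven (5 nM final) reporter signal in HeLa cells bearing a glucocorticoid response element–beta-lactamase construct, after 18 h compound exposure at 37 C and 2 h FRET substrate loading.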
# Tags describe the fitted curve by direction and shape or compound fluorescence and quenching.
smiles,measurement,setting,value
Cc1ccc2ccc3cccc4ccc1c2c34,Potency,[1],inactive
same,Potency,[2],inactive
same,Potency,[3],inactive
same,Potency,[4],inactive
same,Potency,[5],inactive
same,Potency,[6],inactive
same,Potency,[7],inactive
same,Potency,[8],inactive
C=CC(=C)CCC=C(C)C,Potency,[1],inactive
same,Potency,[2],inactive
same,Potency,[3],inactive
same,Potency,[4],inactive
same,Potency,[5],inactive
same,Potency,[6],inactive
same,Potency,[7],inactive
same,Potency,[9],inactive
ClC/C=C\CCl,Potency,[1],inactive
same,Potency,[2],inactive
same,Potency,[3],inactive
same,Potency,[4],inactive
same,Potency,[5],inactive
same,Potency,[6],inactive
same,Potency,[7],inactive
CC1(C)C(=O)N(Br)C(=O)N1Br,Potency,[1],inactive
same,Potency,[2],inactive
same,Potency,[3],inactive
same,Potency,[4],inactive
same,Potency,[5],inactive
same,Potency,[6],inactive
same,Potency,[7],inactive
same,Potency,[8],inactive
same,Potency,[9],inactive
O=C(O)CC(=O)O,Potency,[1],inactive
same,Potency,[2],inactive
same,Potency,[3],inactive
same,Potency,[4],inactive
same,Potency,[5],inactive
same,Potency,[8],inactive
S=P(N1CC1)(N1CC1)N1CC1,Potency,[1],inactive
same,Potency,[2],inactive
same,Potency,[3],inactive
same,Potency,[4],inactive
same,Potency,[5],inactive
same,Potency,[7],inactive
same,Potency,[8],inactive
same,Potency,[9],inactive
CC(C)(c1cc(Br)c(OCCO)c(Br)c1)c1cc(Br)c(OCCO)c(Br)c1,Potency,[1],inactive
same,Potency,[2],inactive
same,Potency,[3],inactive
same,Potency,[4],inactive
same,Potency,[5],inactive
same,Potency,[6],inactive
same,Potency,[7],inactive
CCCCNc1c(C(=O)OCC)c(C)nc2c1cnn2CC,Potency,[1],inactive
same,Potency,[2],inactive
same,Potency,[3],inactive
same,Potency,[4],inactive
same,Potency,[5],inactive
same,Potency,[6],inactive
same,Potency,[7],inactive
same,Potency,[8],inactive
same,Potency,[9],inactive
Brc1ccccc1-c1ccccc1,Potency,[1],inactive
same,Potency,[2],inactive
same,Potency,[3],inactive
same,Potency,[4],inactive
same,Potency,[5],inactive
same,Potency,[6],inactive
same,Potency,[7],inactive
same,Potency,[8],inactive
Clc1ccc(C(Cn2ccnc2)OCc2c(Cl)cccc2Cl)c(Cl)c1 (configuration not stated),"fluorescence, % of fluorescein",[1],0.16% [at 18.6 µM]
same,"fluorescence, % of fluorescent control",[2],-0.0423% [at 18.6 µM]
same,activity change,[3],"-0.0265% [at 18.6 µM, stronger effect = higher value]"
same,"fluorescence, % of fluorescent control",[4],-0.276% [at 18.6 µM]
same,"fluorescence, % of fluorescent control",[5],0% [at 18.6 µM]
same,"fluorescence, % of fluorescein control",[6],0.0431% [at 18.6 µM]
same,"fluorescence, % of fluorescent control",[7],0.116% [at 18.6 µM]
Cc1cccc(Br)c1,Potency,[1],inactive
same,Potency,[2],inactive
same,Potency,[3],inactive
same,Potency,[4],inactive
same,Potency,[5],inactive
same,Potency,[6],inactive
same,Potency,[7],inactive
same,Potency,[8],inactive
same,Potency,[9],inactive
CC(C)OC(=O)c1cc(C(=O)OC(C)C)cc([N+](=O)[O-])c1,Potency,[1],inactive
same,Potency,[2],inactive
same,Potency,[3],inactive
same,Potency,[4],inactive
same,Potency,[5],inactive
same,Potency,[6],inactive
same,Potency,[7],inactive
same,Potency,[8],inactive
C=CC(=O)OCCOCC(CC)(COCCOC(=O)C=C)COCCOC(=O)C=C,Potency,[1],inactive
same,Potency,[2],inactive
same,Potency,[3],inactive
same,Potency,[4],inactive
same,Potency,[5],inactive
same,Potency,[7],inactive
same,Potency,[9],22.8 µM (active)
CC(NCCC(c1ccccc1)c1ccccc1)c1ccccc1 (configuration not stated),Potency,[1],inactive
same,Potency,[2],inactive
same,Potency,[3],inactive
same,Potency,[4],inactive
same,Potency,[5],inactive
same,Potency,[6],inactive
same,Potency,[7],inactive
CCCCN(CCCC)CCC(O)c1cc2c(Cl)cc(Cl)cc2c2cc(C(F)(F)F)ccc12 (configuration not stated),"fluorescence, % of fluorescein",[1],-0.0754% [at 18.6 µM]
same,"fluorescence, % of fluorescent control",[2],-0.0401% [at 18.6 µM]
same,activity change,[3],"-0.0209% [at 18.6 µM, stronger effect = higher value]"
same,"fluorescence, % of fluorescent control",[4],0.212% [at 18.6 µM]
same,"fluorescence, % of fluorescent control",[5],-0.0142% [at 18.6 µM]
same,"fluorescence, % of fluorescent control",[7],0.0481% [at 18.6 µM]
same,Potency,[8],inactive
C[n+]1c2cc(N)ccc2cc2ccc(N)cc21 (tested in a mixture with another compound),Potency,[1],12.6 µM [fluorescent] (active)
same,Potency,[2],11.2 µM (active)
same,Potency,[3],12.6 µM [fluorescent] (active)
same,Potency,[4],inactive
same,Potency,[5],11.2 µM [fluorescent] (active)
same,Potency,[7],14.1 µM [fluorescent] (active)
COc1ccc2sc(C(=O)Nc3nnn[nH]3)c(OC(C)C)c2c1,Potency,[1],inactive
same,Potency,[2],inactive
same,Potency,[3],inactive
same,Potency,[4],inactive
same,Potency,[5],inactive
same,Potency,[6],inactive
same,Potency,[7],inactive
same,Potency,[8],inactive
O=C(Nc1ccc(Cl)cc1)Nc1ccc(Cl)c(C(F)(F)F)c1,Potency,[1],inactive
same,Potency,[2],inactive
same,Potency,[3],inactive
same,Potency,[4],inactive
same,Potency,[5],inactive
same,Potency,[6],inactive
same,Potency,[7],inactive
COC(=O)C1=C(C)NC(C)=C(C(=O)OCCCN2CCC(c3ccccc3)(c3ccccc3)CC2)C1c1cccc([N+](=O)[O-])c1 (configuration not stated),Potency,[1],inactive
same,Potency,[2],inactive
same,Potency,[3],inactive
same,Potency,[4],inactive
same,Potency,[5],inactive
same,Potency,[7],inactive
CCCCCCCCCCCCCC[n+]1ccccc1,Potency,[1],inactive
same,Potency,[2],inactive
same,Potency,[3],inactive
same,Potency,[4],inactive
same,Potency,[5],inactive
same,Potency,[6],inactive
same,Potency,[7],inactive
CCCCCCOc1ccc(O)cc1,Potency,[1],inactive
same,Potency,[2],inactive
same,Potency,[3],inactive
same,Potency,[4],inactive
same,Potency,[5],inactive
same,Potency,[6],inactive
same,Potency,[7],inactive
Cc1occc1SSc1ccoc1C,Potency,[1],inactive
same,Potency,[2],inactive
same,Potency,[3],inactive
same,Potency,[4],inactive
same,Potency,[5],inactive
same,Potency,[6],inactive
same,Potency,[7],inactive
same,Potency,[8],inactive
Nc1ccc2cc3ccc(N)cc3nc2c1,Potency,[1],11.2 µM [fluorescent] (active)
same,Potency,[2],11.2 µM (active)
same,Potency,[3],11.2 µM [fluorescent] (active)
same,Potency,[4],inactive
same,Potency,[5],11.2 µM [fluorescent] (active)
same,Potency,[6],11.2 µM [fluorescent] (active) and 7.08 µM [fluorescent] (active)
same,Potency,[7],12.6 µM [fluorescent] (active)
same,Potency,[8],6.16 µM (active)
CC(C)(c1cc(Br)c(O)c(Br)c1)c1cc(Br)c(O)c(Br)c1,Potency,[1],inactive
same,Potency,[2],inactive
same,Potency,[3],inactive
same,Potency,[4],inactive
same,Potency,[5],inactive
same,Potency,[6],inactive
same,Potency,[7],inactive
CCCOc1sc(C(=O)N2CCC(c3cc(CN)ccc3F)CC2)c(C)c1Br,Potency,[1],inactive
same,Potency,[2],inactive
same,Potency,[3],inactive
same,Potency,[4],inactive
same,Potency,[5],inactive
same,Potency,[6],inactive
same,Potency,[7],inactive
O=C1c2c(O)ccc([N+](=O)[O-])c2C(=O)c2c([N+](=O)[O-])ccc(O)c21,Potency,[1],inactive
same,Potency,[2],inactive
same,Potency,[3],inactive
same,Potency,[4],inactive
same,Potency,[5],inactive
same,Potency,[6],inactive
same,Potency,[7],inactive
c1cc2c3c(c1)ccc1cccc(c13)C2,Potency,[1],inactive
same,Potency,[2],inactive
same,Potency,[3],inactive
same,Potency,[4],inactive
same,Potency,[5],inactive
same,Potency,[6],inactive
same,Potency,[7],inactive
same,Potency,[8],inactive
Cc1c(C)n(Cc2ccccc2)c2ccc(C(=O)OCCN(C)C)cc12,Potency,[1],inactive
same,Potency,[2],inactive
same,Potency,[3],inactive
same,Potency,[4],inactive
same,Potency,[5],inactive
same,Potency,[6],inactive
same,Potency,[7],inactive
same,Potency,[8],inactive
CC(C)(C)CC(C)(C)c1ccccc1O,Potency,[1],inactive
same,Potency,[2],inactive
same,Potency,[3],inactive
same,Potency,[4],inactive
same,Potency,[5],inactive
same,Potency,[6],inactive
same,Potency,[7],inactive
CCC(C)c1cc([N+](=O)[O-])cc([N+](=O)[O-])c1OC(=O)OC(C)C (configuration not stated),Potency,[1],inactive
same,Potency,[2],inactive
same,Potency,[3],inactive
same,Potency,[4],inactive
same,Potency,[5],inactive
same,Potency,[7],inactive
same,Potency,[8],inactive
Cc1ccc(N)cc1O,Potency,[1],inactive
same,Potency,[2],inactive
same,Potency,[3],inactive
same,Potency,[4],inactive
same,Potency,[5],inactive
same,Potency,[7],inactive
same,Potency,[8],inactive
CCCCC(CC)COC(=O)c1ccc(O)cc1 (configuration not stated),Potency,[1],inactive
same,Potency,[2],inactive
same,Potency,[3],inactive
same,Potency,[4],inactive
same,Potency,[5],inactive
same,Potency,[6],inactive
same,Potency,[7],inactive
